In assay [1] the test system is Plasmodium falciparum Sir2 (PF13_0152, Sir2A). Nature of the assay: pfSir2 binders on small-molecule microarrays, primary screen, biochemical, small-molecule microarray, 635 nm fluorescence (AID 1098).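 Further: score merges spot fluorescence intensity with its signal-to-noise ratio.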 The note with it: small-molecule microarray binding, fluorescence 635 nm; higher = more signal.
Assay [2] is described as follows: small-molecule microarray binders of probe aDKK1, primary screen, biochemical, biotinylated probe, 635/667 nm fluorescence (AID 1099).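 Further: score merges 667nm spot fluorescence with signal to noise across triplicate slides.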 The conditions noted are these: higher = more signal.
Assay [3] can be described thus: small-molecule microarray binders of probe aCHRDL2, primary screen, biochemical, biotinylated probe, 635/667 nm fluorescence (AID 1100). The note with it: higher = more signal.
Assay [4] in a line: splicing luciferase reporter signal modulators, primary screen, spliceosome inhibition project, cell-based, HEK293, splice +/- reporter (AID 1101).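 Further: HEK293 cells carrying a splicing-competent luciferase reporter gene; test concentration not given here.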 The conditions noted are these: luminescence, 24 h, higher = more signal, called active from +8 up or from −8 down.
In assay [5] the target is Fibroblast growth factor 10 (Homo sapiens) (UniProt O15520). The experiment in a line: FGF10 binders on small-molecule microarrays, primary screen, biochemical, small-molecule microarray, 635 nm fluorescence (AID 1102). The note with it: FGF10 binding, fluorescence 635 nm, higher = more signal.
Assay [6] concerns glycogen synthase kinase-3 (GSK3A per assay name; protocol says GSK3B). The experiment in a line: GSK3 binders on small-molecule microarrays, primary screen, biochemical, small-molecule microarray, 635 nm fluorescence, GSK3A (AID 1103). Further: the record names both GSK3A and GSK3B. The conditions noted are these: small-molecule microarray binding, fluorescence 635 nm; higher = more signal.
The target of assay [7] is Epidermal growth factor receptor (Homo sapiens) (UniProt P00533). The experiment in a line: EGFR binders on small-molecule microarrays, primary screen, biochemical, small-molecule microarray, 635 nm fluorescence (AID 1104).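 Further: score merges 667 nm emission intensity with spot signal to noise over triplicate slides.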 The conditions noted are these: EGFR binding, higher = more signal.
The target in assay [8] is Follistatin-related protein 3 (Homo sapiens) (UniProt O95633). Nature of the assay: FSTL3 binders on small-molecule microarrays, primary screen, biochemical, small-molecule microarray, 635 nm fluorescence (AID 1105).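 Further: score merges emission near 667 nm and signal to noise per printed spot across three slides.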 The note with it: FSTL3 binding, higher = more signal.
Assay [9] concerns the target Dickkopf-related protein 1 (Homo sapiens) (UniProt O94907). Nature of the assay: DKK1 binders on small-molecule microarrays, primary screen, biochemical, small-molecule microarray, 635 nm fluorescence scan (AID 1106).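 Further: score merges emission near 667 nm with signal to noise over three replicate slides.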 The conditions noted are these: DKK1 binding, higher = more signal.
For assay [10], the system named is Inhibin beta A chain (activin A). Nature of the assay: INHBA (activin A) binders on microarrays, primary screen, biochemical, small-molecule microarray, 635 nm fluorescence scan (AID 1107).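 Further: mouse activin A protein probed at 4.33 µg/mL on printed slides; score merges bound-protein fluorescence near 667 nm with spot signal-to-noise.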 The note with it: small-molecule microarray binding, higher = more signal.
Assay [11] has as its system Human papillomavirus type 1a protein E7 (residues 44-93). The experiment in a line: HPV1a E7 fragment binders on microarrays, primary screen, biochemical, small-molecule microarray, residues 44-93, 635 nm fluorescence (AID 1108).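 Further: E7 fragment applied at 1 µg/mL in TBST for 1 h at 4 C; score combines spot fluorescence with its signal to noise ratio.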 The note with it: small-molecule microarray binding, fluorescence 635 nm; higher = more signal.
Assay [12] in a line: modulators of HCV replicon luciferase signal, primary screen, HCV replication inhibitor project, Huh7 cells, luciferase reporter (AID 1109).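 Further: huh7 hepatoma cells harbouring a luciferase neomycin HCV replicon reporter; luciferase luminescence as measure of HCV replicon replication; test concentration not given here.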 The note with it: 48 h, higher = more signal.
Assay [13] deals with Left-right determination factor 2 (Homo sapiens) (UniProt O00292). The experiment in a line: LEFTY2 binders on small-molecule microarrays, primary screen, biochemical, small-molecule microarray, 635 nm fluorescence scan (AID 1110). The conditions noted are these: LEFTY2 binding, higher = more signal.
The target of assay [14] is Calmodulin-1 (Homo sapiens) (UniProt P0DP23). Nature of the assay: CALM1 binders on microarrays, EGTA buffer, profiling panel, biochemical, small-molecule microarray, Cy5-labelled CALM1 (AID 1111).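 Further: labelled calmodulin applied in Tris saline Tween buffer holding calcium plus EGTA and DTT.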 The conditions noted are these: Cy5-CALM1 binding fluorescence, higher = more signal.
For assay [15] the target is unchanged. Nature of the assay: calcium-bound CALM1 binders on microarrays, profiling panel, artefact control for SMM control-protein annotation, biochemical, small-molecule microarray, Cy5-labelled CALM1, plus calcium (AID 1112).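 Further: score merges spot fluorescence with signal to noise from triplicate slides.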 The note with it: Cy5-CALM1 binding fluorescence, higher = more signal.
A short description of assay [16]: small-molecule microarray binders of probe aWnt5a, primary screen, biochemical, biotinylated probe, 635/667 nm fluorescence (AID 1113).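 Further: score merges 667 nm fluorescence intensity with signal-to-noise per printed feature.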 The note with it: higher = more signal.
Assay [17] can be described thus: small-molecule microarray binders of probe aShh, primary screen, biochemical, biotinylated probe, 635/667 nm fluorescence (AID 1114).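 Further: probe is biotin-labelled aShh protein from a stem cell growth factor screen; measures binding of labelled protein to compounds printed on the slide; score merges feature fluorescence at 667 nm with signal-to-noise.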 The note with it: higher = more signal.
Assay [18] can be described thus: small-molecule microarray binders of probe aNog, primary screen, biochemical, biotinylated probe, 635/667 nm fluorescence (AID 1115).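 Further: probe is biotinylated aNog protein used at 0.15 µg/mL for 1 h at 4 C; z-score combines 667 nm fluorescence of each spot with its signal to noise.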 The conditions noted are these: higher = more signal.
Assay [19] concerns the target Torsin-1A-interacting protein 1 (Homo sapiens) (UniProt Q5JTV8). The experiment in a line: LAP1 binders from COS7 cell lysate, primary screen, small-molecule microarray, 635/667 nm fluorescence (AID 1116). The conditions noted are these: COS7-hLAP1 lysate binding, 635 nm fluorescence, higher = more signal.
The target of assay [20] is Alpha-bungarotoxin (Bungarus multicinctus) (UniProt P60615). The experiment in a line: alpha-bungarotoxin binders on microarray, profiling panel, artefact control for SMM control protein annotation, biochemical, small-molecule microarray, Alexa647 label, 635/667 nm fluorescence (AID 1117). The conditions noted are these: alpha-BTX-A647 binding fluorescence, higher = more signal.

Calls of active or inactive are those of the source.

Chain of Dickkopf-related protein 1 (Homo sapiens) (O94907 whole entry, looked up): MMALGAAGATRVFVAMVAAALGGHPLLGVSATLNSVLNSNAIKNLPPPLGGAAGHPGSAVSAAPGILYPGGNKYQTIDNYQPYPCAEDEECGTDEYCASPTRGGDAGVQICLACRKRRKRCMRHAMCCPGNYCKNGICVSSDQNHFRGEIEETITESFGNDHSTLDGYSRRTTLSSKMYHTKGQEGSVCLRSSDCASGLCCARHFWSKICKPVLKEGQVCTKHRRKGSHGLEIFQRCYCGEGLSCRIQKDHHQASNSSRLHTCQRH
Chain of Left-right determination factor 2 (Homo sapiens) (O00292 whole entry, looked up): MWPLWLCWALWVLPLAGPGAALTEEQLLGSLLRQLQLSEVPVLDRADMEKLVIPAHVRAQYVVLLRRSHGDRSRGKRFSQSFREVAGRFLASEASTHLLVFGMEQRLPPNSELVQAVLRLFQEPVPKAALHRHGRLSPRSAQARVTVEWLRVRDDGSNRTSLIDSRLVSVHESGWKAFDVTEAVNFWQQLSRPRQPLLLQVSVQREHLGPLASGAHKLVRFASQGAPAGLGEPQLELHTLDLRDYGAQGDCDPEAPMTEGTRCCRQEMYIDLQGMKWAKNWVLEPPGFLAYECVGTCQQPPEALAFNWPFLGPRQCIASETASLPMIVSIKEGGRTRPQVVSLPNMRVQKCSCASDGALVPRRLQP
Chain of Fibroblast growth factor 10 (Homo sapiens) (O15520 whole entry, looked up): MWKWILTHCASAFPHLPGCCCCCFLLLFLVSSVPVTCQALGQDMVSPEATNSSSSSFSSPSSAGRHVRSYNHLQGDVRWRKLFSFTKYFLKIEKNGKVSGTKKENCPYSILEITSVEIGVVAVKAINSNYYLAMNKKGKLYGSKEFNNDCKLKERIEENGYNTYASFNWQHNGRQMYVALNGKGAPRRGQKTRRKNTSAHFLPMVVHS
Chain of Epidermal growth factor receptor (Homo sapiens) (P00533 whole entry, looked up): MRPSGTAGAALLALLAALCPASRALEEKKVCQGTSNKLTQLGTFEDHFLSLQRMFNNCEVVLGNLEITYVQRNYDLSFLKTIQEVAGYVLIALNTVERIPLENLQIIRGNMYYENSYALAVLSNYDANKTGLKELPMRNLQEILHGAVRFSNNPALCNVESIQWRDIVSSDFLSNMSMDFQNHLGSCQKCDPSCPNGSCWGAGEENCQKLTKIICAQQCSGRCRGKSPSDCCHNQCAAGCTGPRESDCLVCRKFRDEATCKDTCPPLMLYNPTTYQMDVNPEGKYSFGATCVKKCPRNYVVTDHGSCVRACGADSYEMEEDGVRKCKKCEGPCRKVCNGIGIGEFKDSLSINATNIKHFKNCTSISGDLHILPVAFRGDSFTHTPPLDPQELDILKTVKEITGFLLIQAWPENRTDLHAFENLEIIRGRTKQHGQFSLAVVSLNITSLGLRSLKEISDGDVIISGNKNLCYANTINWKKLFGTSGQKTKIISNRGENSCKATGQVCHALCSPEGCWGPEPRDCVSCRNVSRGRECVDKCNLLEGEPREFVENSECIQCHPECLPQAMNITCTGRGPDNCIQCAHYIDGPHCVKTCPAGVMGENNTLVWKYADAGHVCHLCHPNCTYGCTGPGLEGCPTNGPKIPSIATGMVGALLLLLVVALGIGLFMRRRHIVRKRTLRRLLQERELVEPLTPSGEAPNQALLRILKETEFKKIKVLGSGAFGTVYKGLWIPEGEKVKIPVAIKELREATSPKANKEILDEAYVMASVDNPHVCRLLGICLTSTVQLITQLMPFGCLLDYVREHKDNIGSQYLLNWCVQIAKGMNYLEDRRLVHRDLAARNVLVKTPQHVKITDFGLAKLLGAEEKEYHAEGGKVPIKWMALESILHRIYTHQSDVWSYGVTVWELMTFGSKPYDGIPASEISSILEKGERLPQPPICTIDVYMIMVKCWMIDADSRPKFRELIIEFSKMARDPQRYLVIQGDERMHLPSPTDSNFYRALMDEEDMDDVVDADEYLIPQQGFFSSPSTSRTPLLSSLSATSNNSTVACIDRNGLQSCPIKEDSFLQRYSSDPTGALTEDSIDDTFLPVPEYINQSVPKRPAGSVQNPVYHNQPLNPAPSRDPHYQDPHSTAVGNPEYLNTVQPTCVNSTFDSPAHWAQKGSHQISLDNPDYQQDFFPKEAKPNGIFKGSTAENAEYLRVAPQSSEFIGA
Chain of Alpha-bungarotoxin (Bungarus multicinctus) (P60615 whole entry, looked up): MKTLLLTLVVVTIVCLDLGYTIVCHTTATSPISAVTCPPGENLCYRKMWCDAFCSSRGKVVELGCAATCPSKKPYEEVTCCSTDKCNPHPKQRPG
Chain of Follistatin-related protein 3 (Homo sapiens) (O95633 whole entry, looked up): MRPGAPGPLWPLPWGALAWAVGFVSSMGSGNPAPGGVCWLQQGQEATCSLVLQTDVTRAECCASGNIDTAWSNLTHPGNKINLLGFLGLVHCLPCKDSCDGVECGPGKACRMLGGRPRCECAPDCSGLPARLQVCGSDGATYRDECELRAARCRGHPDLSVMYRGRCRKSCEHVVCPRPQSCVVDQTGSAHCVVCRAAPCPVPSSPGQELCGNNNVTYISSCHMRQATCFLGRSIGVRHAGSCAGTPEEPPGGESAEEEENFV
Chain of Torsin-1A-interacting protein 1 (Homo sapiens) (Q5JTV8 whole entry, looked up): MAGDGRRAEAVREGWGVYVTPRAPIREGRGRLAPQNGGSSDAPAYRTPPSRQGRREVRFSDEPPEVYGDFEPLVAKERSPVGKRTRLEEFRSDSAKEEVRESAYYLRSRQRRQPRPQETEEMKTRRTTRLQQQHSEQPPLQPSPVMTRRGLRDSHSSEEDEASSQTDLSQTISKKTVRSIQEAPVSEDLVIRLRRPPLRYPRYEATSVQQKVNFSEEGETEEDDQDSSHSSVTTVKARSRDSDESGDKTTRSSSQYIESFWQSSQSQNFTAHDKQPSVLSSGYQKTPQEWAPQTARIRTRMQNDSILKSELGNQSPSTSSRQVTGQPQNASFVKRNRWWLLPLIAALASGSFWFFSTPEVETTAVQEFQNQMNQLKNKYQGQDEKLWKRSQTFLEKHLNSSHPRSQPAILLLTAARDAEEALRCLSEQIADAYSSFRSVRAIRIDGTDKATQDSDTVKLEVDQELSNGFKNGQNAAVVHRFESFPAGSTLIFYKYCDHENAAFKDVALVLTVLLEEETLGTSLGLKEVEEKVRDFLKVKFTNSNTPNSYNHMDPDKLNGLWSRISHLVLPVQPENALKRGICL

As to `C[C@]12CCC3c4ccc(OCC5CO5)cc4CCC3C1CC[C@@H]2O` (stereo not given in full), the composite z-score in assay [1] is 0.728; in [2] it was 0.527; in [3], 0.596; in assay [5], 0.457; in assay [6], -0.309; in assay [7], 0.182. Also, the composite z-score in [8] was determined as 0.239; in assay [9], 0.0294; in [10], 0.944; in [11], 0.629; in assay [13], 0.242; in assay [14], 0.964. In addition, the composite z-score in assay [15] is 0.285; in assay [16] it was -0.0346; in assay [17], 0.0062; in [18], 0.316; in assay [19] it was 0.542; in assay [20] it was 1.59. Further, the z-score is 0.147 (inactive) in assay [4] and -2.71 in assay [12].

For the compound `C[C@H]1CC[C@H]2C(=O)N[C@H](Cc3ccccc3)C(=O)N2[C@@H]1c1ccccc1`, the composite z-score in assay [1] was -0.427; in [2], 0.176; in [3] it was -0.225; in [5] it was 0.136; in assay [6], -0.0595; in [7], 0.353. For the same compound, the composite z-score is 0.185 in [8]; 0.768 in [9]; 0.595 in [10]; -1.38 in assay [11]; 0.395 in assay [13]; -0.742 in [14]. For the same compound, the composite z-score in [15] was -0.194; in [16], -0.127; in assay [17], 0.37; in assay [18] it was -0.0428; in [19], 0.51; in [20], -0.009. In addition, the z-score was -0.0985 (inactive) in assay [4] and -0.283 in assay [12].

`CC(CCN1CCCc2nc(C)c(C)cc21)=NOC[C@@H](O)COCc1ccco1`: the composite z-score in [1] is 1.22; in assay [2], 1.57; in [3], -0.216; in assay [5], 1.56; in assay [6], 1.22; in [7] it was 1.76. In addition, the composite z-score in assay [8] is 1.6; in [9] it was 2.25; in assay [10], 1.96; in assay [11], -2.03; in assay [13], 1.73; in [14] it was 0.264. Further, the composite z-score in assay [15] is -2.31; in assay [16] it was 0.937; in assay [17], 2.26; in assay [18], 1.75; in assay [19], 2.57; in assay [20], 1.94. The z-score was 0.58 (inactive) in assay [4] and -0.62 in [12].

`CCOC(=O)[C@H](Cc1ccccc1)NC(=O)CCC1CC(OC(=O)NCc2cccc3ccccc23)CC2(CCCC(COC(=O)NCCc3ccccc3OC)O2)O1` (stereo not given in full): the composite z-score in [1] is 0.405; in assay [2], -0.0537; in [3], -0.409; in assay [5], 0.791; in [6], 0.583; in [7], 0.454. Also, the composite z-score was 1.07 in assay [8]; 0.331 in assay [9]; -0.251 in assay [10]; 0.881 in [11]; 0.584 in assay [13]; 0.38 in assay [14]. For the same compound, the composite z-score in assay [15] was -0.298; in [16] it was -0.195; in assay [17], 0.191; in assay [18], -0.138; in assay [19], 0.135; in assay [20] it was 0.635. In addition, the z-score in assay [4] was 0.223 (inactive); in [12] it was -1.06.

Regarding `CCOC(=O)NN=C1C[C@@H](O)[C@@H](O)[C@@H]2[C@@H]3C(=O)N(c4ccc(F)cc4F)C(=O)[C@@H]3CC[C@H]12`, the composite z-score in assay [1] was -0.304; in assay [2] it was -0.349; in [3] it was -0.626; in [5], 0.158; in assay [6], 0.544; in assay [7], 0.742. The composite z-score in assay [8] is 0.438; in assay [9], 0.871; in [10], 0.0584; in [11], 0.108; in [13] it was 0.42; in assay [14], -0.244. Besides, the composite z-score in assay [15] was -0.212; in assay [16] it was -0.126; in assay [17], -0.289; in [18], 0.0775; in assay [19] it was 0.59; in assay [20] it was 0.21. The z-score is -1.43 (inactive) in assay [4] and 1.28 in assay [12].

With `CCCC[C@H]1CN2[C@@H](CC[C@@H](C)[C@@H]2c2ccc(Br)cc2)C(=O)O1`, the composite z-score is 0.801 in assay [1]; -0.1 in assay [2]; -0.442 in assay [3]; 0.28 in assay [5]; 0.707 in assay [6]; 0.457 in assay [7]. Moreover, the composite z-score in assay [8] was determined as 0.562; in [9], 0.296; in assay [10], 0.0442; in assay [11], 1.01; in assay [13] it was 0.671; in assay [14] it was 0.849. In addition, the composite z-score in [15] is -0.0228; in [16], -0.158; in [17], 0.0121; in assay [18], -0.188; in assay [19], 0.755; in assay [20], 0.678. Further, the z-score was 0.541 (inactive) in assay [4] and -1.04 in [12].

These data come from PubChem BioAssay.
